Rab9 promoter act = qHTS Assay for Rab9 Promoter Activators; Huh7 Rab9 promoter-luciferase reporter, luminescence, 24 h; Potency, µM (doses to about 9.22 µM), for inactives: at the top dose activation, negative = inhibition, hits mostly activators; hit rate 2.8% among 320,000; further: % of control where 0% means no effect; nearly all actives have a fitted effect of over 60% in size
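Measured in stably transfected Huh7 cells bearing a Rab9 promoter–luciferase construct: 24 h compound treatment at 37 °C, followed by luminescence detection.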
FLuc modulator = qHTS profiling assay for firefly luciferase inhibitor/activator using purifed enzyme and Km concentrations of substrates (counterscreen for miR-21 project); Luciferin 4-monooxygenase (Photinus pyralis), P08659; purified FLuc, Km substrates, luminescence inhibition; Potency, µM (doses to about 57.5 µM), for inactives: at the highest dose activity change, negative = inhibition, usual class: inhibitors; hit rate 6.9% among 360,000;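 further: plate controls were vehicle for no effect and reference inhibitor for full effect; nearly all actives have a fitted effect of over 55% in size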
Target sequence (P08659 whole entry, looked up): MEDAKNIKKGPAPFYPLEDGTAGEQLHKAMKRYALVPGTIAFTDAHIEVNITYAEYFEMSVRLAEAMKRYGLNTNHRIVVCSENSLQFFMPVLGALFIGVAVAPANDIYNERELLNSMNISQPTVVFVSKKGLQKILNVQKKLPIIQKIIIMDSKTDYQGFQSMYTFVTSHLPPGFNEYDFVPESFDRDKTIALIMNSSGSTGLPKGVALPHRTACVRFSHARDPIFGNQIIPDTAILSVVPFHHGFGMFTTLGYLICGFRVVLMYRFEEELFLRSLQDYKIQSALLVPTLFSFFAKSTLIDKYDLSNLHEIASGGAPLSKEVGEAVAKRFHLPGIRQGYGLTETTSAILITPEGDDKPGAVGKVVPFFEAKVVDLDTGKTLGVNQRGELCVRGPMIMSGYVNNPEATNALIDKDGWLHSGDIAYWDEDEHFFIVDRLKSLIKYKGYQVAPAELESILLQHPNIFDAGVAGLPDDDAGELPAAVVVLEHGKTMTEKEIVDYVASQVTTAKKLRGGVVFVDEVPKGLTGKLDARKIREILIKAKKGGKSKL
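Purified P. pyralis luciferase (10nM final) with 10uM D-luciferin and 10uM ATP (Km levels) in 50mM Tris acetate pH 7.5, 10mM Mg acetate, 0.01% Tween-20, 0.05% BSA; qHTS 6-point titration, ~60 µM downward; luminescence read.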
ELG1 genotox = qHTS screen for small molecules that induce genotoxicity in human embryonic kidney (HEK293T) cells expressing luciferase-tagged ELG1; HEK293T ELG1-luciferase reporter, luminescence, 16 h; Potency, µM (series often up to 46 µM), inactives show at the top dose activity change, positive = activation, most hits filed as activators; hit rate 1.3% among 330,000; further: % of control where 0% means no effect; nearly all actives have a fitted effect of over 60% in size
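Reporter readout depends on ELG1 protein level, which increases with genetic stress. After 16 hr compound exposure at 37 °C, luciferase activity was quantified using ONE-Glo.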
NPC1 prom act = qHTS Assay for NPC1 Promoter Activators; Huh7 NPC1 promoter luciferase reporter, 24 h; Potency, µM (highest dose often 9.22 µM), for the others: at the highest dose activation, actives largely listed as activators; hit rate 2.4% among 320,000; further: % of control where 0% means no effect; nearly all actives have a fitted effect of over 60% in size
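In 1536-well qHTS, Huh7 cells harboring an NPC1 promoter–luciferase construct received compound for 24 h; activation was quantified by luminescence following luciferase reagent addition.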
p53 reactivation = qHTS assay for re-activators of p53 using a Luc reporter; H1299 p53-A138V BP100-luciferase reporter, luminescence, 24 h; Potency, µM (series often up to 92.2 µM), for the others: at the highest dose activity change, positive = activation, most hits filed as activators; hit rate 0.063% among 320,000; further: % of control where 0% means no effect; nearly all actives have a fitted effect of over 45% in size
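p53-null H1299 cells stably carrying temperature-sensitive p53-A138V and a BP100-luciferase reporter were pinned with compounds (4-point, 1:5 series) and held 24 hrs at 37 deg C. Luminescence was read 10 min after detection reagent.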
SMN2 splice up = qHTS Assay for Enhancers of SMN2 Splice Variant Expression | HEK293 SMN2-luciferase splicing reporter, luminescence, 30-36 h | Potency, µM (highest dose often 46.1 µM), inactives show at the highest dose activity change, positive = activation, usual class: activators | hit rate 2.8% among 210,000 | AID 1458, 2008; further: % of control where 0% means no effect; nearly all actives have a fitted effect of over 55% in size
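HEK293 cells carry an SMN2 minigene-luciferase reporter in which exon 7 inclusion puts luciferase in frame. Cells were seeded at 2000 cells/well, attached for 10-12 hours, then exposed to compounds for 30-36 hours at 37C before ONE-Glo luminescence.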
Numbers without * were called inactive; ? = inconclusive; nt = no result shown; [ ] = another dose, or the depositor's remark. The list is not random: actives were taken first. Their share in the collection is about 7.4%. The call rests on the fitted dose curve; in most records, active means well fitted curve in the direction sought with a large enough effect; inconclusive means small, poorly fitted or top-dose-only effect, or another doubt; inactive means no such curve, though single readings can be large; an effect the other way counts as inactive or inconclusive. Potency means the concentration at half of the fitted maximal effect.

SMILES	Rab9 promoter act	FLuc modulator	ELG1 genotox	NPC1 prom act	p53 reactivation	SMN2 splice up
Cc1c(C(=O)Nc2cccc(S(=O)(=O)N3CCOCC3)c2)oc2ccc(Br)cc12	nt	nt	1%	nt	8%	nt
N/C(=N\OC(=O)c1cccc(Br)c1)c1ccc(Br)cc1	11%	?	12%	24%	2%	-5%
COc1ccc(Nc2nnc(SCC(=O)c3cc(C)n(CC4CCCO4)c3C)s2)cc1 (stereo not given)	9%	3.8µM*	2%	9%	24%	-27%
CCOC(=O)c1cc2cc(OC)ccc2[nH]1	4µM*	12µM*	?	3.5µM*	?	-3%
COc1ccc(-c2cc3cc(OC)c(OC)cc3cn2)cc1	nt	nt	13%	nt	-3%	nt
COc1cc(OC)cc(C(=O)N2CCN(C(=O)COc3ccc4ccccc4c3)CC2)c1	3%	5.4µM*	1%	9%	23%	-12%
O=C(Nc1nc2ccccc2[nH]1)c1ccccc1F	-22%	0.19µM*	?	?	-35%	nt
Cc1cccc(NC(=O)c2cccc(C(=O)Nc3cccc(C)n3)c2)n1	1%	-19%	1%	2%	nt	nt
Cc1ccc(C[C@H](C(=O)O)N2C(=O)c3ccc(C(=O)O)cc3C2=O)c(C)c1	-1%	?	nt	-1%	nt	nt
COc1ccccc1CCC(=O)Oc1ccc(C#N)cc1OC	-3%	21µM*	12%	-3%	-7%	nt
O=C(CSc1nnnn1C1CC1)Nc1ccc(S(=O)(=O)N2CCOCC2)cc1	-4%	5%	1%	-1%	5%	nt
COc1ccc(CSc2nc3ccccc3[nH]2)cc1	0.5µM*	1.5µM*	?	0.4µM*	10%	?
O=C(c1ccco1)N1CCN(c2ncnc3c(-c4ccc(Cl)cc4)nsc23)CC1	9%	6µM*	?	1%	27%	nt
COc1cccc(NC(=O)CSc2nnc(NC(=O)c3ccco3)s2)c1	17%	24µM*	17%	14%	24%	nt
Nc1cccn2c(-c3ccc(Cl)c(Cl)c3)cnc12	3.2µM*	3µM*	?	?	?	3.5µM*
COc1cccc(-n2ccnc2SCC(=O)N2CCc3ccccc32)c1	-7%	-2%	-1%	-1%	-5%	-12%
Oc1ccc(-c2csc(-c3c[nH]c4ccccc34)n2)c(O)c1	?	11µM*	?	3.5µM*	?	?
Cc1ccc(-c2cc3ncc(C#N)c(N)n3n2)cc1	2.8µM*	-19%	?	2.8µM*	6%	?
COc1cccc(C(=O)c2cn(CC(=O)Nc3ccc4c(c3)OCCO4)c3nc(C)ccc3c2=O)c1	nt	-1%	nt	nt	nt	nt
COc1ccc(C(=O)Nc2ccc3nc(SCC(=O)N4CCOCC4)sc3c2)cc1	nt	-7%	nt	nt	nt	nt
Cc1cc(NC(=O)c2ccc(Cl)cc2)ccc1NC(=O)c1ccccc1Cl	16%	12µM*	-6%	4%	?	nt
CCN(CC(=O)Nc1ccc(NC(C)=O)cc1)C(=O)c1cc2ccccc2oc1=O	-3%	-18%	2%	-6%	-2%	nt
Cc1ccc(C(=O)Nc2cccc(-c3ccc(N4CCOCC4)nn3)c2)cc1C	2.8µM*	2.1µM*	?	?	10%	nt
CNc1nnc(CSc2nc3ccccc3s2)s1	?	?	?	24%	?	?
CC(C)c1ccc(Nc2nnc(SCC(=O)Nc3ncc(S(=O)(=O)c4ccc([N+](=O)[O-])cc4)s3)s2)cc1	1.4µM*	0.85µM*	?	2.8µM*	7%	22µM*
SMILES	Rab9 promoter act	FLuc modulator	ELG1 genotox	NPC1 prom act	p53 reactivation	SMN2 splice up
COc1ccc(C(=O)NCCc2csc(-c3ccc(Cl)cc3)n2)cc1	nt	12µM*	nt	nt	nt	nt
O=C(CCCOc1ccc(Cl)cc1Cl)Nc1ccccc1C(=O)O	3.5µM*	8.5µM*	17%	2.5µM*	?	nt
CC(=O)Nc1ccc(NC(=O)CSc2nnc(NC(=O)c3ccc(Br)o3)s2)cc1	-3%	2.1µM*	6%	-3%	11%	nt
CCOc1ccc(CNC(=O)C2CCN(S(=O)(=O)c3cn(C)cn3)CC2)cc1OC	nt	-4%	nt	nt	nt	nt
O=C(O)c1ccc(C(=O)O)c(C(=O)c2ccc(NC(=O)c3ccccc3)cc2)c1	-1%	19µM*	-2%	-5%	-1%	nt
COc1cccc(-c2nc(SCC(=O)Nc3nc(-c4ccccc4)c(C)s3)[nH]c(=O)c2C#N)c1	-9%	?	0%	-5%	5%	nt
Cc1ccc2nc(-c3ccc(S(=O)(=O)N4CCCCC4)cc3)cn2c1	29%	-20%	12%	2%	7%	nt
N/C(=N\OC(=O)/C=C/c1ccccc1)c1ccncc1	1.8µM*	6µM*	?	3.2µM*	26%	3%
O=C(NCCNC(=O)c1ccccc1)c1ccccc1	2%	0%	3%	-2%	2%	nt
CSc1ccccc1-c1nnc(-c2ccc(Cl)cc2Cl)o1	3.2µM*	2.1µM*	?	?	?	?
COc1cc(OC)cc(C(=O)NC2=NCCS2)c1	26%	11µM*	?	3%	4%	8%
COc1cccc(C(=O)COC(=O)CCCC(=O)NC2CCCCC2)c1	0%	27µM*	-1%	-3%	-9%	nt
CCOC(=O)C1=C(C)NC(=S)NC1c1ccc(OCC(=O)N2CCCCCC2)cc1 (stereo not given)	0%	-1%	0%	1%	-4%	nt
O=C(NCC1CCCO1)c1ccc(NC(=O)c2cc(F)c(F)cc2Cl)cc1 (stereo not given)	14%	-2%	-5%	1%	-65%	nt
CC(C)CC(=O)NNC(=S)Nc1ccc(S(N)(=O)=O)cc1	3%	-19%	-1%	-3%	-2%	7%
CN(c1ccc(C(=O)NCCSCc2ccco2)cc1)S(C)(=O)=O	15%	?	?	25%	?	25%
CCOc1cc(/C=C/c2nc3ccccc3c(=O)[nH]2)ccc1O	?	?	?	?	-3%	nt
COc1ccc(NC(=O)c2ccc3ncsc3c2)cc1	1.4µM*	8.5µM*	?	3.2µM*	?	nt
Cc1cccc2c1cnn2C(=O)Nc1cc(F)ccc1F	0.28µM*	0.67µM*	?	?	?	nt
COC(=O)c1cc(Nc2cc(C)c3c(O)cccc3n2)cc(C(=O)OC)c1	0%	?	-6%	10%	-2%	nt
